Common to all, as to test: DAPPL (digital affinity profiling via proximity ligation, sequencing); 10 mM Tris-HCl pH 7.5, 50 mM NaCl, 1 mM DTT, 4% glycerol, room temperature, 30 min; GST-TFs on glutathione beads, 16-mer random dsDNA library, 0.1% formaldehyde crosslink after washing; high values mean tight binding
Conditions in all cases: protein: recombinant; tags: N-terminal GST; dsDNA, one strand shown

The target in one assay is T1, ELK1 (Homo sapiens, UniProt P19419 1-428).
T1 sequence: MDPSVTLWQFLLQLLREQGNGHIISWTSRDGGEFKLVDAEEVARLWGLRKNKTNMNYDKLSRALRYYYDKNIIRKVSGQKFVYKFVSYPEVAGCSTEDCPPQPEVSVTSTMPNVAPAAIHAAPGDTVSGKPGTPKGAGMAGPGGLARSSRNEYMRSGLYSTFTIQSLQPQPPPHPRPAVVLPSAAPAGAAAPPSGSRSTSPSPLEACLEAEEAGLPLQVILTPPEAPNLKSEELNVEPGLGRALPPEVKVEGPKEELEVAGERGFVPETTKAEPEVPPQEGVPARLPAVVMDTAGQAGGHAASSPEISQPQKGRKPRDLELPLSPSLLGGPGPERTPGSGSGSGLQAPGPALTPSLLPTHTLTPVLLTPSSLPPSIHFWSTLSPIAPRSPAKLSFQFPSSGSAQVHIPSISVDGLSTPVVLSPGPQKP
The procedure, abridged: (§1)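 Beads coated with glutathione captured GST-fused human transcription factors that had been expressed in yeast, and the factors were then given DNA barcodes and pooled with a tag-only sample. The pools were incubated with 200 nmole of a random double-stranded 16-mer DNA library in Tris/NaCl/DTT/glycerol buffer for 30 min at room temperature, washed, crosslinked with 0.1% formaldehyde and proximity-ligated with BsaI/T4 ligase at 37 °C for 1 h. PCR amplification and Illumina NextSeq500 sequencing came last. Binding signal is each hexamer's read frequency for a factor divided by its frequency for the tag-only sample.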

The target of another assay is T2, GABPA (Homo sapiens, UniProt Q06546 1-454).
T2 sequence: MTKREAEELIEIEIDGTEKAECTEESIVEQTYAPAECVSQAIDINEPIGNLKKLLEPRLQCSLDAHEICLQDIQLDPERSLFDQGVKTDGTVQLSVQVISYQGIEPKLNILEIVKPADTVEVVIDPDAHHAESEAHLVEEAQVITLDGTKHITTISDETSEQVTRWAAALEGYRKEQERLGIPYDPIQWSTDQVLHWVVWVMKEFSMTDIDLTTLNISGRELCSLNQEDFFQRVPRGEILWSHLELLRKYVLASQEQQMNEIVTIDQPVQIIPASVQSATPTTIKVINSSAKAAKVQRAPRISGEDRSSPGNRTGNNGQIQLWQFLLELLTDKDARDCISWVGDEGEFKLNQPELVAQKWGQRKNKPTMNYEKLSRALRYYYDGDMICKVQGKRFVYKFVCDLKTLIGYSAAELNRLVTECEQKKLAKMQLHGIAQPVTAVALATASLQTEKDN
The method in brief: as §1

The target in the next assay is T3, ERG (Homo sapiens, UniProt P11308 1-479).
T3 sequence: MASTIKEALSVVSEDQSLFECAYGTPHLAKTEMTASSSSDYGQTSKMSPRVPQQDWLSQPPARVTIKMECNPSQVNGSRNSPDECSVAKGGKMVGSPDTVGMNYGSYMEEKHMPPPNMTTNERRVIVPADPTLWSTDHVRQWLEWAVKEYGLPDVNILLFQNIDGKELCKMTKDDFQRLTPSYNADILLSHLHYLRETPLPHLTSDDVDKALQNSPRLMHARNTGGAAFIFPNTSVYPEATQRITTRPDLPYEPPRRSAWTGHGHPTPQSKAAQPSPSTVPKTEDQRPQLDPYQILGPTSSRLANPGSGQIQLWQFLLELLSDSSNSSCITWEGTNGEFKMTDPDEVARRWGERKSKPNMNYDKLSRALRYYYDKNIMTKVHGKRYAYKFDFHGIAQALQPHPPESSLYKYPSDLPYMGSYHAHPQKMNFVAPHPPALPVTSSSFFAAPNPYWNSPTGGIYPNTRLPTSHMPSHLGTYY
The procedure, abridged: as §1

Another assay concerns the target SPIB (Homo sapiens, UniProt Q01892 1-262). The procedure, abridged:
as §1

The next assay concerns the target ETV5 (Homo sapiens, UniProt P41161 1-510). The method in brief: as §1
The target of the next assay is T4, ELK4 (Homo sapiens, UniProt P28324-2 1-405).
T4 sequence: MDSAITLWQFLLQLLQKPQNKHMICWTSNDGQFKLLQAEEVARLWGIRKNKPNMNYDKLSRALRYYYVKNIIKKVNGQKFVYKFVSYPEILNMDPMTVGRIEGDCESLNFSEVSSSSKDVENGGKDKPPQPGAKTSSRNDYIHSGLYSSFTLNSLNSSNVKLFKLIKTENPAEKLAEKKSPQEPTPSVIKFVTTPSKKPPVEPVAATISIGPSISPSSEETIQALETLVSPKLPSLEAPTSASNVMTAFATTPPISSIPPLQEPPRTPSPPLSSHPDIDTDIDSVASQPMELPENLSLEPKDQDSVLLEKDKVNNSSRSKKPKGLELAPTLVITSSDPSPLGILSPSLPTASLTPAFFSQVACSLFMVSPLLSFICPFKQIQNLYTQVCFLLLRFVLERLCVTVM
The method in brief: as §1

The next assay deals with T5, ERF (Homo sapiens, UniProt P50548 1-548).
T5 sequence: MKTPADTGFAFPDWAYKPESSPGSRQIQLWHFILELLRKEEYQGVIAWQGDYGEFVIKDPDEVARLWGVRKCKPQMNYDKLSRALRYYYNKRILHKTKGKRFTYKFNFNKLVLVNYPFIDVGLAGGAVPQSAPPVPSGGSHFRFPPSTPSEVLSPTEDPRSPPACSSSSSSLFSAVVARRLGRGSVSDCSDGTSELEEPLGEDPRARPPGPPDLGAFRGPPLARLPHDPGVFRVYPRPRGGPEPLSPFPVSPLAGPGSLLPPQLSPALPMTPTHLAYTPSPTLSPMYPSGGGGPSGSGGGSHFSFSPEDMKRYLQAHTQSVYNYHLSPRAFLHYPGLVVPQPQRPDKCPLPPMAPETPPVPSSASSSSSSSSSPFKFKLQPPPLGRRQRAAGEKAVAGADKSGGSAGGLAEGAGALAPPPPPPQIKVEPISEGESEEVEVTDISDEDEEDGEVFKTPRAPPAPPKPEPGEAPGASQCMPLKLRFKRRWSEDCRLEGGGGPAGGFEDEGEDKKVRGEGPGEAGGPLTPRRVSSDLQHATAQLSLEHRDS
The method in brief: as §1

A further assay concerns the target T6, ETS2 (Homo sapiens, UniProt P15036 1-469).
T6 sequence: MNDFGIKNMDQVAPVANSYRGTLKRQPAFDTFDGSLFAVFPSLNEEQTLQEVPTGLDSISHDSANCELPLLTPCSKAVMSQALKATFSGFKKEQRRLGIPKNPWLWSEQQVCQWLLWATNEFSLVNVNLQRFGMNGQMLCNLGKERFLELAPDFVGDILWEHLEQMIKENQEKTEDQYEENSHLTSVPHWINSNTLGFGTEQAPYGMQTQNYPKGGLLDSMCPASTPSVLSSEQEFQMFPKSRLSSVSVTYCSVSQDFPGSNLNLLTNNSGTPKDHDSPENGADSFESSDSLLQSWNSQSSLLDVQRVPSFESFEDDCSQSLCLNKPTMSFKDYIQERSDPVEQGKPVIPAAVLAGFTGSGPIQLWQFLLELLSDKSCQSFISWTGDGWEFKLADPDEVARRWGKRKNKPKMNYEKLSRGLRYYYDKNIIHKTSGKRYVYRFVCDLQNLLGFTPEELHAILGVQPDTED
The procedure, abridged:
as §1

In another assay the target is T7, SPDEF (Homo sapiens, UniProt O95238 1-335).
T7 sequence: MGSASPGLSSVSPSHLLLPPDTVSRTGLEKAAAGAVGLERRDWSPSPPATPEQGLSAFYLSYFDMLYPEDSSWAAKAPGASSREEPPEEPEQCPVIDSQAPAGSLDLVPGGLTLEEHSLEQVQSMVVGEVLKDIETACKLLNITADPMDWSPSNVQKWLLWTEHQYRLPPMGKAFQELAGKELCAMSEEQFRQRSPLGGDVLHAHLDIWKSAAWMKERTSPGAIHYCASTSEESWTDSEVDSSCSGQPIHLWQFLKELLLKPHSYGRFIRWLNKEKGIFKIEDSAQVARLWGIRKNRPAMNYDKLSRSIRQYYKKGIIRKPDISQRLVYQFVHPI
The procedure, abridged:
as §1

The target in a further assay is T8, ETV3 (Homo sapiens, UniProt P41162-2 1-143).
T8 sequence: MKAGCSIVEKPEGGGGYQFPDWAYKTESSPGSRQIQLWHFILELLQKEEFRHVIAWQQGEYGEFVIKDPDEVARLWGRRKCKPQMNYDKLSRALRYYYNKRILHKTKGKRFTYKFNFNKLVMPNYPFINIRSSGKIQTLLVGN
The method in brief:
as §1

For one sequence, binding signal results are on record in PMC7862700, “An all-to-all approach to the identification of sequence-specific readers for epigenetic DNA modifications on cytosine”.

Chain of SPIB (Q01892 whole entry): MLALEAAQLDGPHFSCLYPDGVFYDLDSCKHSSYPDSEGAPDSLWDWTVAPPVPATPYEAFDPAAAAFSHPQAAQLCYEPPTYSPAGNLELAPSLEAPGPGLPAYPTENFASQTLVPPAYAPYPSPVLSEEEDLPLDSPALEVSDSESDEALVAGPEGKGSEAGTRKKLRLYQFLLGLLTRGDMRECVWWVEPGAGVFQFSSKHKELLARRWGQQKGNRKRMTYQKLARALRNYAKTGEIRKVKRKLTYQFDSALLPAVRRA
Chain of ETV5 (P41161 whole entry): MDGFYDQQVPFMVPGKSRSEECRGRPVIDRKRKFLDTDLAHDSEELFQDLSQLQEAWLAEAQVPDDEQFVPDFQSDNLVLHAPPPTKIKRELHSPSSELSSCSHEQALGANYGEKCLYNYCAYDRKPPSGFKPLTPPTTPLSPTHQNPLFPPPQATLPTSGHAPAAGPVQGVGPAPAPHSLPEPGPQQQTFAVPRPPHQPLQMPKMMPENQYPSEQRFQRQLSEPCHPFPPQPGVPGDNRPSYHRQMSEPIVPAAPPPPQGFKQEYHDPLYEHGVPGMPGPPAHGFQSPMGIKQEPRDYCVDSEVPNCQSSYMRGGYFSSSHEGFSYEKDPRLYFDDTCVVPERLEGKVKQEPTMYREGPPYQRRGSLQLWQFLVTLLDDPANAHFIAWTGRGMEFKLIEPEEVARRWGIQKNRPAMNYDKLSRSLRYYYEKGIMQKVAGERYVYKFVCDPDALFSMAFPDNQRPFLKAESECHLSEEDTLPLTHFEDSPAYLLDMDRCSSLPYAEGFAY

As to TAGTAG, the binding signal in the assay with ELK1 was 1.02 fold enrichment (6-mer frequency, TF over GST control); in the assay with GABPA, 1.01 fold enrichment (6-mer frequency, TF over GST control); with ERG, 1.01 fold enrichment (6-mer frequency, TF over GST control); in the assay with SPIB, 1.02 fold enrichment (6-mer frequency, TF over GST control); with ETV5, 1.04 fold enrichment (6-mer frequency, TF over GST control); in the assay with ELK4, 1.02 fold enrichment (6-mer frequency, TF over GST control). In addition, the binding signal was 1.02 fold enrichment (6-mer frequency, TF over GST control) with ERF; 1.06 fold enrichment (6-mer frequency, TF over GST control) in the assay with ETS2; 1.02 fold enrichment (6-mer frequency, TF over GST control) with SPDEF; 1.13 fold enrichment (6-mer frequency, TF over GST control) with ETV3.
